PubChem BioAssay AID977606 (Broad Institute, 2014)
In all, about 1,500 compounds went through this assay and about 430 (29%) were called active. How the calls were made is not given here. A selection follows. Potency and affinity values are given separately.

assay: insulin secretion activators without glucose, dose response, counter-screen for glucose-dependent insulin secretion activators, cell-based, INS-1E, Gaussia luciferase, luminescence, cherry-pick (AID 977606); conditions: INS-1E Gaussia luciferase insulin secretion, no glucose, 100% = twice neutral-control luminescence; series mostly up to 35 µM; activation: at the top concentration;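 further: 0% = median of neutral control wells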

Row | SMILES | activation
1 | C[C@H]1CN=C(N(C)C)N1CC1CCCC1 | -1.37% (inactive)
2 | COc1ccccc1NS(=O)(=O)c1cccc(C(=O)N/N=C/c2c(C)nn(-c3ccccc3)c2N2CCCC2)c1 | -20.3% (inactive)
3 | Cc1nn(-c2ccccc2)c(N2CCCC2)c1/C=N/O | -6.01% (inactive)
4 | COc1ccc(S(=O)(=O)Nc2cccc(-c3ccc4nncn4n3)c2)cc1F | -4.18% (inactive)
5 | CNC(=O)c1[nH]nc2c1CCc1cc(OC)ccc1-2 | 26.6% (inactive)
6 | COc1ccc2c(c1)CCc1cc(C(=O)O)sc1-2 | 0.793% (inactive)
7 | COc1ccc2c(c1)[C@@]1(OCCC=C[C@H]1C)C(=O)N2CC1CC1 | 2.55% (inactive)
8 | CCOc1ccc(C(C)=O)cc1COC(=O)CN1C(=O)NC2(CCCC2)C1=O | -3.42% (inactive)
9 | NC(=O)C1CCN(c2nc(-c3ccccc3)nc3ccccc23)CC1 | 21.8% (inactive)
10 | CN(Cc1ccccc1)c1ncnc2[nH]ncc12 | -5.45% (inactive)
11 | O=C(Nc1ccc(F)cc1)c1cccnc1Oc1ccccc1 | -4.69% (inactive)
12 | c1ccc(-c2ccccc2OCCN2CCCCC2)cc1 | 15.9% (inactive)
13 | N#Cc1sc2nc3c(c(-c4cccnc4)c2c1N)CCC3 | -3.17% (inactive)
14 | Cc1ccc(CS(=O)Cc2ccc(C(=O)NCc3ccccc3)o2)cc1 (configuration not stated) | 7.13% (inactive)
15 | Cc1cccc(C)c1NC(=O)C1c2ccccc2OCC(=O)N1CCCN1CCOCC1 (configuration not stated) | -8.75% [at 11 µM] (inactive)
16 | Cc1ccc(C(=O)n2nc(-c3cccnc3)nc2N)cc1 | -5.96% (inactive)
17 | COc1ccc(OCC(=O)NNC(=O)Cn2c(=O)cnc3ccccc32)cc1 | 6.08% (inactive)
18 | CC(=O)NCCc1nc2ccccc2n1CCOc1cccc(C)c1 | 5.03% (inactive)
19 | CCCCCCn1c(-c2cccs2)n[nH]c1=S | 17.7% (inactive)
20 | CCN1CCN(CC(=O)Nc2ccc(C(C)=O)cc2)CC1 | 28% (inactive)
21 | COc1ccc(OC)c(-c2nnc3n2N=C(c2ccc(OC)c(OC)c2)CS3)c1 | 18.8% (inactive)
22 | CC[C@@H]1CC2=C(C(=O)OC(C)(C)O2)[C@H](c2ccc(F)cc2)O1 | 2.8% (inactive)
23 | CCOC(=O)c1sc2nc(-c3ccccc3)ccc2c1N | 0.732% (inactive)
24 | C#Cc1cccc(-n2nnc(C(=O)OC)c2-c2ccccc2)c1 | -7.18% (inactive)

Row | SMILES | activation
25 | Cc1cc(-c2ccccc2)n2nc(N)nc2n1 | -12.7% (inactive)
26 | CNC(=O)C1CC(=O)N(c2ccc(OCC(=O)Nc3ccccc3)cc2)C1 (configuration not stated) | 5.56% (inactive)
27 | CCCc1cc(=O)oc2cc(OCC(=O)NC3CCN(Cc4ccccc4)CC3)ccc12 | -7.23% (inactive)
28 | Cc1ccc2c(c1)c(-c1ccccc1)nc1nncn12 | -6.19% (inactive)
29 | CCC(CC)NC(=O)c1ccccc1Oc1ccccc1 | 9.88% (inactive)
30 | COc1ccc(C2=Nn3c(nnc3-c3ccncc3)SC2)cc1OC | -11.7% (inactive)
31 | C/C(Cl)=C\Cn1c(N2CCCC2)nc2c1c(=O)n(C)c(=O)n2C | 14.8% (inactive)
32 | CCOc1cc(/C=C(\CC(=O)O)c2nc3ccccc3s2)ccc1OC | 13.1% (inactive)
33 | C=CCN1C(=O)CSc2ccc(C(=O)OCC)cc21 | -1.71% (inactive)
34 | CC(NC(=O)C1CCCN1S(=O)(=O)c1ccc2c(c1)n(C)c(=O)c(=O)n2C)c1ccccc1 (configuration not stated) | -5.02% (inactive)
35 | N#CCCN(Cc1ccccc1)C(=O)c1cccs1 | -7.34% (inactive)
36 | CNc1nc(Cl)nc2c1ncn2-c1ccccc1 | 19.5% (inactive)
37 | COc1ccc(CCN2CC(=O)NC(=O)C2)cc1OC | 22.1% (inactive)
38 | CCOC(=O)Cn1c(=O)n(Cc2ccccc2)c(=O)c2cccnc21 | -6.95% (inactive)
39 | COc1ccc(S(=O)(=O)Nc2ccc3c(c2)OCO3)cc1OC | -6.28% (inactive)
40 | C[C@@H]1O[C@H](C2CCCC2)CC2=C1C(=O)OC(C)(C)O2 | 41.4% (inactive)
41 | CCOc1ccc(C(=O)OCC(=O)Nc2cc(C)on2)cc1OCC | -7% (inactive)
42 | COc1ccc(S(=O)(=O)N2CCOCC2)cc1NC(=O)COc1ccccc1 | -8.73% (inactive)
43 | COc1cc(C(C(=O)NC2CCCC2)N(Cc2ccco2)C(=O)c2snc(C(N)=O)c2N)cc(OC)c1OC (configuration not stated) | 12.9% (inactive)
44 | N#CN=CN1CC=C(c2ccc(Cl)cc2)CC1 | 2.48% (inactive)
45 | CCOC(=O)c1cc(CC)sc1NC(=O)COC(=O)c1cnccn1 | -2.44% (inactive)
46 | CC(=O)Nc1sc(C)c(C)c1C(=O)OCC(=O)Nc1cc(S(C)(=O)=O)ccc1Cl | -6.45% (inactive)
47 | COc1ccc(CCNCc2cc3ccc(C)cc3[nH]c2=O)cc1OC | 5.42% (inactive)
48 | COc1cc(OC)c(OC)cc1CCC(C)NC(=O)Cc1ccccc1 (configuration not stated) | -9.61% (inactive)

Row | SMILES | activation
49 | COc1cc2c(cc1OC)-c1cc(Nc3ccc(N(C)C)cc3)nc(=O)n1CC2 | -14.1% (inactive)
50 | COc1ccc(N2CC(NS(=O)(=O)c3cccs3)CC2=O)cc1OC (configuration not stated) | -15.1% (inactive)
51 | O=C(O)c1ccc(-c2nc(-c3ccccc3)c(-c3cccs3)[nH]2)cc1 | 2.7% (inactive)
52 | CCOC(=O)Cn1nc(-c2ccccc2)c(-c2ccccc2)nc1=O | 6.82% (inactive)
53 | O=C(Cc1c[nH]c2ccccc12)N[C@@H](Cc1c[nH]c2ccccc12)C(=O)O | -0.773% (inactive)
54 | Cc1ccc(S(=O)(=O)N(C)c2nc3ccccc3n3c(C(C)C)nnc23)cc1 | -5.47% (inactive)
55 | O=C(N/N=C/c1cc(Cl)ccc1O)c1ccc(Br)cc1 | -1.82% (inactive)
56 | C=CCc1cccc(/C=N/NC(=O)CCC(=O)Nc2ccc(C)cc2)c1O | -11% (inactive)
57 | COc1ccc(-c2nnc(-c3cccs3)o2)cc1OC | -3.37% (inactive)
58 | CC(=O)c1cccc(N(CC(=O)NC2CCCCC2)C(=O)Cn2nnc(-c3ccccc3)n2)c1 | -3.95% (inactive)
59 | CCCCOc1ccc(-c2nnn(CC(=O)c3c[nH]c4ccccc34)n2)cc1 | 12.5% (inactive)
60 | Cc1ccc2c(c1)C=CC(C#N)N2C(=O)c1ccccc1 (configuration not stated) | -0.327% (inactive)
61 | CC(=O)N1CCN(c2nc(-c3cccs3)nc3ccccc23)CC1 | -10.7% (inactive)
62 | CN[C@H]1C[C@@H](c2ccccc2)N(C(C)=O)C[C@H]1CO | 27.8% (inactive)
63 | CCOC(=O)N1CCN(S(=O)(=O)c2ccc3c4c(cccc24)C(=O)N3)CC1 | -16.3% (inactive)
64 | C=CCn1cc(Cl)cc(C(=O)Nc2ccccc2)c1=O | -11.1% (inactive)
65 | CS(=O)(=O)c1nc(S(=O)(=O)c2ccc(Cl)cc2)c(N2CCCCCC2)s1 | -11.7% (inactive)
66 | c1ccc(-c2nnc3ccc(N4CCC5(CC4)OCCO5)nn23)cc1 | -12.7% [at 11 µM] (inactive)
67 | O=C(O)c1ccc(-n2nnnc2SCc2ccccc2Br)cc1 | 3.9% (inactive)
68 | CCC1OC(C2CC2)CC2=C1C(=O)OC(C)(C)O2 (configuration not stated) | 12% (inactive)
69 | c1ccc(CCN2CCN=C2Nc2ccccc2)cc1 | 8.32% (inactive)
70 | O=C(NC1CCCCC1)C(c1ccc(F)cc1)N(Cc1ccccc1)C(=O)CN1C(=O)c2ccccc2S1(=O)=O (configuration not stated) | 19.7% (inactive)
71 | COc1ccc(/C=N/NS(=O)(=O)c2ccccc2)cc1OC | -6.16% (inactive)
72 | COc1cc(C(=O)O)ccc1OCc1ccccc1 | 7.43% (inactive)
